Data on 40 compounds can be found in PubChem BioAssay (NCI).

Structures are written as SMILES. The panel holds about 83,000 compounds, 20% with a hit somewhere; the sample as a whole holds those more often.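 96-well plates, one dose, 48 hours. Percent growth reported; active if below 10.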 Unmarked numbers belong to inactive results. Active and inactive are the calls of the source.

For this experiment, the system named is IGROV1 ovarian. In words: NCI-60 one-dose screen, 48 h (100 = growth as untreated, 0 = no growth, -100 = all killed). To be noted: 10 µM. As to the method: Growth inhibition of the IGROV1 human tumor cell line is measured as a screen for anti-cancer activity. Cells are grown in 96 well plates and exposed to the test compound for 48 hours. Compounds are tested at a single concentration, which is 10^-5 M for most compounds. The reported endpoint is percent growth (GI% or GIPRCNT), where numbers from 0 - 100% represent growth inhibition, and numbers from -100% - 0 represent cell death. For example, a value of 40 represents 60% growth inhibition. A value of 0 means no net growth occurred over the course of the experiment. A value of -40 indicates 40% of cells at the beginning of the experiment died by the end of the experiment. A value of -100 means all cells are dead at the end of the experiment.
NCI-60 Human Tumor Cell Lines Screen was performed using the standard one-dose NCI protocol, which is described in more detail at https://dtp.cancer.gov/discovery_development/nci-60/default.htm.
Compounds with GIPRCNT values below 10 were considered active. Activity score was based on GIPRCNT using the following formula: […]
Score is 0 for GIPRCNT values of 100 or above, 50 for GIPRCNT values of 0, and 100 for GIPRCNT values of -100.
As to `CC1(C)N=C(N)N=C(N)N1c1ccc(CCCCc2ccc(Cl)cc2S(=O)(=O)F)c(Cl)c1`, the growth was 30.7%. The value for `CC12CCC3C(CC=C4CC(O)CCC43C)C1C/C(=C\N1CCOCC1)C2=O` (stereo not given) was 119%. The value for `CC(=O)C1CCC2C3CC=C4CC(OC(=O)Cc5ccc(N(CCCl)CCCl)cc5)CCC4(C)C3CCC12C` (stereo not given) was 97.3%. The value for `CO[C@@H]1[C@H](OC(=O)NC(=O)CCl)CC[C@]2(CO2)[C@H]1[C@@]1(C)O[C@@H]1CC=C(C)C` was -10.6% (active). `COc1cc(C2(C#N)CCN(C)CC2)cc(OC)c1OC`: the growth is 109%. The value for `C[C@@H]1O[C@@H](O[C@H]2CC[C@@]3(C)[C@H](CCC4[C@@H]3C(O)C[C@]3(C)[C@@H](c5ccc(=O)oc5)CC[C@]43O)C2)[C@H](O)[C@H](O)[C@H]1O` (stereo not given in full) was -62.9% (active). The value for `COc1cc(C2=NN(c3ccccc3)C(c3sc(N(CCCl)CCCl)nc3Cl)C2)cc(OC)c1OC` (stereo not given) was 106%; that for `CC1=C(SCCC(=O)OCC(=O)NCCC[Te]c2ccccc2)C(=O)c2ccccc2C1=O` was -35.5% (active). The value for `O=[N+]([O-])c1ccc2cnn(CSP(=S)(c3ccccc3)c3ccccc3)c2c1` was 67.5%. For the compound `Cc1nnc([S-])s1.[Au+].c1ccc([PH+](c2ccccc2)c2ccccc2)cc1`, the growth was -25.4% (active).

On to `CC(=O)N1N=C(c2ccccc2)CC1c1sc(N(CCCl)CCCl)nc1Cl` (stereo not given), for which the growth is 101%.

`C[CH2][Pb]([CH2]C)([CH2]C)[O]C(=O)c1ccc(N)cc1`: the growth is 61.9%. `N#CC1=C(N)Oc2cc3c(cc2C1c1cccs1)OCO3` (stereo not given): the growth was 35.3%. The value for `O=[N+]([O-])c1ccc(F)c([N+](=O)[O-])c1F` was 105%; that for `CC1(C)N=C(N)N=C(N)N1c1ccc(CCCCc2ccc(S(=O)(=O)F)cc2)c(Cl)c1` was 29.1%. Turning to `CNC(=O)Oc1ccccc1-c1ccccc1`, the growth was 99.3%. The value for `CC(C)CCC1(CCO)C(=O)NC(=S)NC1=O` was 116%; that for `O=S(=O)(O)c1ccc(-c2ccc([As](=O)(O)O)cc2)cc1` was 107%; that for `CN1CCN(C(=O)COc2ccc(/C=C3\CC4C5CC=C6CC(Cl)CCC6(C)C5CCC4(C)C3=O)cc2)CC1` (stereo not given) was 86.6%. Turning to `C[C@]12CCC(=O)CC1CC[C@@H]1C2CC[C@@]2(C)C1CC[C@@H]2OC(=O)CC[Se][Se]CCC(=O)O[C@H]1CCC2[C@@H]3CCC4CC(=O)CC[C@]4(C)C3CC[C@@]21C` (stereo not given in full), the growth was 97.3%. The value for `COc1ccc(CN2CCN(Cc3ccccc3)CC2)c(O)c1` was 91.3%.

Take `COc1cc(NCCCCCN=C(N)N)c2ncccc2c1`: the growth is 23.6%. The value for `CC[CH2][Pb]([CH2]CC)([CH2]CC)[O]C(=O)C(F)(F)F` was -78.8% (active); that for `O=C(Nc1ccc(S(=O)(=O)F)cc1)Oc1ccccc1` was 99.1%. The value for `CC1([N+](=O)[O-])COP(=O)(Nc2ccc(F)cc2)OC1` (stereo not given) was 103%; that for `CN(C)P1(N(C)C)=NP(N(C)C)(N(C)C)=NP(N(C)C)(N(C)C)=N1` was 95.4%. The value for `[O]=[Sn]([CH]1CCCCC1)[CH]1CCCCC1` was -90.9% (active); that for `CC1(C)CC(=O)CC(C)(C)N1N=O` was 122%.

For the compound `c1ccc(CCN2CCCCC2Cc2ccccc2)cc1` (stereo not given), the growth was 92.5%. With `O=C(O)CC(Br)C(=O)CBr` (stereo not given), the growth was 109%. Turning to `CC(=O)O[C@H]1CCC2C3CCC4=C/C(=N/O)CCC4(C)C3CCC21C` (stereo not given in full), the growth was 87.6%.

With `C[C@]12C[C@H](O)[C@H]3[C@@H](CCC4=CC(=O)CC[C@@]43C)[C@@H]1CC[C@@H]2O`, the growth was 105%. The value for `c1ccc2nc(OCCN3CC3)ccc2c1` was 35.1%; that for `O=C(CCl)NCNC(=O)CCl` was 74.4%. The value for `O=C(CCCN1CCC2(CC1)C(=O)NCN2c1ccc(F)cc1)c1ccc(F)cc1` was 71.9%; that for `COC[CH2][Hg][C]#[C][Hg][CH2]COC` was 80.2%. The value for `Cc1ccccc1O` was 102%; that for `CC(C)(NC(=O)c1nn(CCCCCF)c2ccccc12)c1ccccc1` was 101%. With `O=C(C(=O)N1CCCC1)c1cn(CCCCCn2cc(C(=O)C(=O)N3CCCC3)c3ccccc32)c2ccccc12`, the growth is 98.8%. For the compound `C/C1=C/C(=O)O[C@@H]2C[C@@H](CC[C@H](C)/C=C\C=C\CC1)O[C@@](OCCc1ccccc1)([C@@H]1CSC(=O)N1)C2`, the growth was -55.8% (active).
